Rows were chosen to be rich in hits. Some 5.1% of all compounds tested hit in one or more screens of this group.
TMEM16A act – TMEM16A chloride channel activators or potentiators, primary screen, cell-based, HTS; Anoctamin-1 (Mus musculus), Q8BHY3; HEK293 TMEM16A/YFP-H148Q/I152L, iodide quench fluorescence; stronger effect = lower value; B-score at 10 µM; 340,000 compounds, 0.3% hits; AID 623877, 2012;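 active means fluorescence-ratio B-score plate-corrected deviation score at least 3 library SD below zero, with starting fluorescence score within 5 deviations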;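 further: channel opened by trigger with iodide after compound preincubation; score built on the fluorescence ratio of max minus min over baseline; more negative score means more quench and so TMEM16A activation or potentiation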
Target sequence (Q8BHY3 whole entry, looked up): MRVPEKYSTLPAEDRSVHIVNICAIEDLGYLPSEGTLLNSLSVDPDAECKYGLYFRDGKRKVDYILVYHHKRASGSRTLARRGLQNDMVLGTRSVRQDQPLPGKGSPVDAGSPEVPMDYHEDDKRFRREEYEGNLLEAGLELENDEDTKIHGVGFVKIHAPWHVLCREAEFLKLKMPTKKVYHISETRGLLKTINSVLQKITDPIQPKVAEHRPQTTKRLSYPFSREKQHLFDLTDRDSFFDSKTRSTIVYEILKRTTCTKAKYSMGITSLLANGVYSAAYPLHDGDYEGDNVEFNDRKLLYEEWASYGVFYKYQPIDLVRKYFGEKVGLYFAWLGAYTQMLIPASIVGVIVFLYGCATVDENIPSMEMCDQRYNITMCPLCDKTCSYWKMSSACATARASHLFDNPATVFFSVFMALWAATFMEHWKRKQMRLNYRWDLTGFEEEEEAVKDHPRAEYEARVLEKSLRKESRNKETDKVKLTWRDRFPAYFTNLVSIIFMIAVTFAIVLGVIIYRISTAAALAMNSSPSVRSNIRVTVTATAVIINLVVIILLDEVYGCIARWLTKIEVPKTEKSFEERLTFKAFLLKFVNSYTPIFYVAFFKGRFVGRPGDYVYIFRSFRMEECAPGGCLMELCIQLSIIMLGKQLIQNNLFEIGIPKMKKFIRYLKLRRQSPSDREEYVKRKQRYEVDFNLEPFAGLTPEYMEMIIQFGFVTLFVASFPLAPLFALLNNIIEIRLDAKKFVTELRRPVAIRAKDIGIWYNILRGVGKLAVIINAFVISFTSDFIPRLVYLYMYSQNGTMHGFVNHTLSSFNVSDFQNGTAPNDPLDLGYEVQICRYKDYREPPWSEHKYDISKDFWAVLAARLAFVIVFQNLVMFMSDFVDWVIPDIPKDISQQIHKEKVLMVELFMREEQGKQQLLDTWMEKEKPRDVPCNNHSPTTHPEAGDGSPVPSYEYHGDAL
CRFR2-BP ag – agonists of CRF-BP/CRF-R2 complex, primary screen, cell-based, HEK293, calcium dye fluorescence, uHTS; activation, % at 13.2 µM; CRF-binding protein / CRF receptor 2 complex (human); calcium dye fluorescence (FLIPR); percent of saturating CRF peptide response; 350,000 compounds, 0.46% hits;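 active means activation of at least 50%, plus an integration ratio under a set limit after plate pattern correction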;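 further: plate controls were neutral control wells without compound for no effect and CRF at EC100 for full effect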
CRFBP-R2 block – antagonists of CRF-BP/CRF-R2 complex, primary screen, cell-based, HEK293, calcium dye fluorescence, uHTS. 350,000 compounds, 0.59% hits. CRF-induced calcium fluorescence. inhibition, % at 11.8 µM. AID 588475, 2011;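 active means inhibition of the ligand-induced calcium signal above about 50% at the single tested concentration, limit read from the data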
GRIN3A LBD mod – binders of NR3A ligand-binding domain, primary screen, biophysical, differential scanning fluorimetry, uHTS | 340,000 compounds, 2.5% hits | NR3A LBD differential scanning fluorimetry, Tm shift; 0% = protein alone, 100% = glycine-bound protein | AID 1259313, 2017 | Tm shift relative to glycine control, % at 25 µM | Glutamate receptor ionotropic, NMDA 3A (GRIN3A) ligand-binding domain;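 active means melting temperature shift of at least 10% of the positive control shift, at one fixed dose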
MPTP inh – mitochondrial permeability transition pore inhibitors, primary screen, biochemical, isolated mouse mitochondria, absorbance. Ca2+ swelling absorbance, 30 min. inhibition, % at 10 µM. 360,000 compounds, 1.4% hits. AID 602449, 2012;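 active means inhibition of 50% or more, scaled per plate between neutral and stimulator controls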;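 further: 0% = DMSO wells given calcium and 100% = 1 mM EGTA wells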
TMEM16A inh – TMEM16A chloride channel inhibitors, primary screen, cell-based, HTS; Anoctamin-1 (Mus musculus), Q8BHY3; HEK293 TMEM16A/YFP iodide influx fluorescence, ionomycin; normalized B-score (activity score, 25-100; higher = stronger inhibition) at 10 µM; 310,000 compounds, 1.2% hits;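 active means ratio plate-corrected score three or more library SD toward inhibition, starting fluorescence score within five deviations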;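 further: score derived from kinetic fluorescence span divided by baseline fluorescence per well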
* hit, by the source's call; i = inactive; nt = no result shown.

SMILES | TMEM16A act | CRFR2-BP ag | CRFBP-R2 block | GRIN3A LBD mod | MPTP inh | TMEM16A inh
CN1C(=O)S/C(=C\c2ccccc2OCc2ccc(C(=O)O)cc2)C1=O | i | 2 | -25 | 3 | 1 | i
COc1cccc(C2C(C(=O)Nc3ccccc3)=C(C)N=c3s/c(=C/c4ccc(OCC(=O)O)cc4)c(=O)n32)c1 (stereo not drawn) | i | 1 | 2 | -7 | 2 | i
O=C(CNC(=O)c1ccc(Br)o1)NC1CCCCC1 | i | 0 | 5 | -3 | -1 | i
CCCCCCN1C[C@@H](n2cc(COC(=O)c3ccccc3)nn2)[C@H](O)C[C@@H]1c1ccc(OC)cc1 | nt | 3 | -8 | nt | 0 | nt
NC(=O)c1cc(S(=O)(=O)NCc2ccc(F)cc2)cs1 | -14* | -1 | 4 | 1 | -2 | i
Oc1ccc(/C=N/Nc2nccnc2Cl)cc1 | i | 0 | 16 | -12 | 4 | i
COc1ccc(N2CC(C(=O)NCCC3=CCCCC3)CC2=O)c(OC)c1 (stereo not drawn) | i | 0 | -25 | 2 | -3 | i
COC(=O)c1sc(-c2ccc(C(C)(C)C)cc2)cc1NC(=O)COCC(=O)O | i | 1 | 60* | -408 | 6 | i
Nc1c(S(=O)(=O)c2ccccc2)c2nc3ccccc3nc2n1/N=C/c1cccc(O)c1 | i | -2 | 9 | 25* | 5 | i
C(=C\c1nccc2c1[nH]c1ccccc12)/c1ccccc1 | i | -1 | 8 | 16* | 7 | i
O=S1(=O)CC(N2CCN(CC3CC3)CC2)CN1Cc1ccccc1 (stereo not drawn) | nt | nt | nt | nt | 1 | nt
CCN1C(=O)[C@H]2[C@@H](c3ccc(C)cc3)N3C(=O)N(c4ccc(C)cc4)C(=O)[C@@]3(CC)[C@H]2C1=O | i | 0 | -3 | -1 | 0 | i
O=C(COc1cccc2c1CCN(Cc1ccc(Br)cc1)C2=O)NCc1ccco1 | i | -1 | 64* | 0 | 6 | i
NS(=O)(=O)c1ccc(NCc2cc(Cl)ccc2OCc2ccc(F)cc2)cc1 | i | 20 | -12 | -10 | 13 | 25*
COc1cc(NC(=O)c2csc(N)n2)cc(C(=O)Nc2cccc(C(F)(F)F)c2)c1 | i | 0 | 11 | 19* | -1 | i
O=c1c(Cl)c(Cl)cnn1Cc1nnc(-c2ccccc2Br)o1 | -13* | 157* | -220 | 1 | 0 | nt
Brc1ccc2c(c1)OCCOCCOc1cc(Br)ccc1OCCOCCOCCO2 | i | 5 | -48 | 1 | 8 | 100*
Oc1ccc(/C=N/N(c2ccccc2)c2ccccc2)cc1O | i | 0 | -5 | 1 | 5 | i
O=C(CSc1nc2ccccc2c(=O)[nH]1)Nc1ccc(N2CCOCC2)cc1 | i | -1 | 13 | 17* | -1 | i
CCOc1ccccc1C(=O)N[C@H](C(=O)OCc1cc(=O)oc2cc(C)ccc12)C(C)C | i | 1 | 16 | 15* | -12 | i
Cc1ccc(NC(=O)C(C)OC(=O)CCC2CCCCC2)cc1 (stereo not drawn) | i | 1 | 4 | -7 | 2 | i
COc1ccc(-n2c(SCC(=O)Nc3ccc(Cl)cc3)nc(O)c(Cc3ccccc3)c2=O)cc1 | i | 1 | -13 | 10* | 13 | i
CCCCN(CC)CCCNC(=O)c1cn(C)c2ccc(S(=O)(=O)N(C)C3CCCCC3)cc2c1=O | i | 1 | -11 | 4 | -1 | i
O=C(NNC(=S)NC(=O)c1cccc([N+](=O)[O-])c1)c1ccc(O)cc1 | i | 0 | 0 | -6 | 2 | i
CCCNC(=O)Cn1c(=O)/c(=C/c2ccc(-c3cccc([N+](=O)[O-])c3)o2)s/c1=C\C(=O)C(C)(C)C | i | 32 | -51 | -1 | 2 | nt
SMILES | TMEM16A act | CRFR2-BP ag | CRFBP-R2 block | GRIN3A LBD mod | MPTP inh | TMEM16A inh
O=[N+]([O-])c1cccc(-c2noc3c2-c2nc(Cc4cccc5ccccc45)sc2CC3)c1 | i | 0 | -4 | -1 | 0 | i
O=C(O)c1ccccc1NS(=O)(=O)c1ccc2c(c1)OCCO2 | i | -1 | 57* | -1 | -1 | i
O=C(CSc1nnc(-c2cccs2)n1-c1ccccc1)N1CCCC1 | i | -3 | 16 | 11* | 0 | i
COc1cc(CN(C2CC2)S(=O)(=O)c2ccccc2Br)cc(OC)c1 | nt | 4 | 6 | 14* | 0 | nt
Cc1nn(-c2cc(C(F)(F)F)ccc2Cl)c2nc(C(F)(F)F)[nH]c(=O)c12 | i | -1 | 38 | 1 | 2 | i
O=C(c1cccs1)N1N=C(c2ccccc2)CC1c1ccccc1O (stereo not drawn) | i | 1 | 41 | -16 | 2 | i
Cc1cc(C)c(C)c(S(=O)(=O)N2CCN(c3ccccn3)CC2)c1C | i | -1 | 29 | 0 | -2 | i
COc1ccc(CNC(=O)COC(=O)c2ccc(S(=O)(=O)N3CCCCC3)cc2)cc1 | i | 3 | 8 | 0 | 1 | nt
N#C/C(=C/c1ccc(N2CCCCC2)o1)C(=O)Nc1ccc2ccccc2c1 | i | 207* | -204 | 0 | 4 | nt
CN(C)S(=O)(=O)c1ccc(N2CCCC2)c(C(=O)NNC(=O)c2ccc(F)cc2)c1 | i | -1 | 4 | 0 | 0 | nt
O=C(NN1C(=O)/C(=C/c2ccc(O)cc2)SC1=S)c1ccccc1O | i | 28 | -12 | 16* | 3 | i
COc1ccc(C(=O)Nc2ccc3c(c2)OCCO3)cc1Br | i | -1 | -3 | 5 | 0 | i
Cc1ccc(N2CC(C(=O)NC3CCC(C)CC3)CC2=O)cc1 (stereo not drawn) | i | 1 | 67* | 1 | 0 | i
O=C(CNC1CCCCC1)Nc1cccc([N+](=O)[O-])c1 | i | 0 | 6 | 0 | 1 | i
O=C(Nc1ccc(Cl)c(Cl)c1)OCc1cnc(Cl)s1 | i | 2 | -12 | 12* | 9 | i
Cc1ccc(C(CNS(=O)(=O)c2ccc([N+](=O)[O-])cc2)N2CCN(C)CC2)cc1 (stereo not drawn) | i | 2 | -4 | nt | 4 | i
CN(CC(=O)O/N=C(\N)c1ccc([N+](=O)[O-])cc1)S(=O)(=O)c1ccccc1 | i | 6 | 5 | 1 | -3 | i
Cc1ccc(NC(=O)CCS(=O)(=O)c2cc3[nH]c(=O)c(=O)[nH]c3cc2C)cc1 | i | 1 | -25 | 15* | 2 | i
C[C@@H]1CN([C@@H](C)CO)C(=O)CCCn2nncc2CO[C@H]1CN(C)Cc1cccnc1 | nt | 1 | 13 | nt | -1 | nt
COc1ccc(C2N(C(=O)C(F)(F)F)C(C)CN2S(=O)(=O)c2ccc(C)cc2)cc1 (stereo not drawn) | i | 0 | 12 | 1 | 0 | i
